NadD block: inhibitors of S. aureus NadD, primary screen, biochemical, colorimetric, uHTS; Nicotinate-nucleotide adenylyltransferase NadD (Staphylococcus aureus N315); purified NadD enzyme, colorimetric absorbance read-out; inhibition, % at 20 µM; 0.78% of 360,000 active; AID 602399, 2012; in the data active = inhibition above about 26%
NPR1 activator: GC-A stimulated cGMP production enhancers – HEK293 GC-A cells, cGMP TR-FRET, EC30 ANP, primary screen. Atrial natriuretic peptide receptor 1 (Homo sapiens), P16066. 0% at EC30 ANP, 100% saturating ANP. activation, % at 10 µM. 0.14% of 370,000 active; in the data active = activation above about 40%
GC-B act: human GC-B receptor activators, primary screen, HEK293 GC-B cells, cGMP TR-FRET, EC30 CNP. Atrial natriuretic peptide receptor 2 (Homo sapiens), P20594. 0% at EC30 CNP, 100% saturating CNP. activation, % at 10 µM. 0.11% of 370,000 active. AID 1920062, 2024;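 active = activation at 10 µM reaching about 35% in either raw or pattern-adjusted values, limit read from the data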
Neddyl block: inhibitors of cullin neddylation, primary screen, biochemical, TR-FRET, uHTS, NAE and Ubc12; NEDD8-conjugating enzyme Ubc12 (Homo sapiens) + NEDD8-activating enzyme E1 regulatory …; 0.58% of 360,000 active; inhibition, % at 25 µM; AID 651699, 2012; in the data active = inhibition above about 36%
NadD conf: inhibitors of S. aureus NadD, confirmation, biochemical, colorimetric, single concentration; AID 624309, 2012; 13% of 2,000 active; inhibition, % at 20 µM; shares compounds with NadD block; purified S. aureus NadD, colorimetric enzyme assay; in the data active = inhibition mostly above about 42%, no sharp cut-off; inactive = mostly below about 42%
* hit, by the source's call; x = no result given. The list is not random: actives were taken first. Their share in the collection is about 1.5%.

SMILES	NadD block	NPR1 activator	GC-B act	Neddyl block	NadD conf
Cc1csc(N=Cc2ccc([N+](=O)[O-])o2)n1	36*	-5	8	-6	22
Nc1cc2nc[nH]c2cc1N	39*	-10	1	-10	37
COc1ccccc1/C=C/C=N/n1c(-c2cc(-c3ccccc3)n[nH]2)n[nH]c1=S	36*	6	-5	7	33
O=[N+]([O-])c1ccccc1/C=C/C=N/n1c(-c2ccco2)n[nH]c1=S	7	-10	-1	-17	x
O=C(/C=C/c1ccco1)Nc1ccc(-c2nc3ccccc3[nH]2)cc1	34*	0	-2	31	3
Cc1c(NC(=O)c2cccc(-c3cc4ccccc4oc3=O)c2)cccc1-c1nc2ncccc2o1	48*	-7	5	-112	4
O=C(Nc1nc(-c2cccc([N+](=O)[O-])c2)cs1)C(c1ccccc1)c1ccccc1	12	4	-5	-3	x
Cc1ccc(N=Nc2c(C)[nH]n(C(N)=S)c2=O)cc1	6	-5	8	-46	x
COc1cccc(CNC(=O)[C@H]2CCCN2C(=O)[C@H]2CCCN2S(=O)(=O)c2cccc(C)c2)c1	x	-1	-3	x	x
CC1=Nc2nc(N3CCCCC3)c(C#N)c3c4c(nc(c23)N1)N(c1ccc(C(C)C)cc1)C(=O)C4	63*	10	-3	-2	12
COC(=O)Cc1nnn2c1CC(OC)c1ccccc1-2 (configuration not stated)	x	5	4	x	x
CC1CCCN(c2cccc3c2S(=O)(=O)N([C@H](C)c2ccccc2)C[C@@H](COCc2ccccc2)O3)C1 (some centres not stated)	x	0	4	x	x
Cc1ccccc1C(=O)N=c1ccn(-c2nc3ccccc3nc2NS(=O)(=O)c2ccc(F)cc2)cc1	30*	5	-3	-291	56*
O=C(NCCc1ccc(Cl)cc1)c1ccc2c(c1)ncn2C1CCCCC1	x	-2	-6	x	x
O=c1c2ccccc2n(Cc2ccno2)n1[C@@H](Cc1ccccc1)Cn1cc(C2CCCC2)nn1	x	-8	-7	x	x
Cc1ccc(NC(=O)C2CCN(S(=O)(=O)c3cc([N+](=O)[O-])ccc3Cl)CC2)nc1	3	2	-2	-26	x
CCCCCCC12C(=Cc3cc(C)ccc31)c1ccccc1C(CC(=O)NCc1ccccc1)N2C(=O)OC (configuration not stated)	x	-5	-5	x	x
Cc1ccc(NS(=O)(=O)c2cc(NC(=O)c3ccc4c(c3)NC(=O)CS4)ccc2C)c(C)c1	34*	-3	11	8	24
CC(C)CC1Nc2ncnc(N3CCCCC3)c2N(Cc2ccccc2)C1=O (configuration not stated)	0	x	x	4	x
CCOc1ccc(-c2c(C(=O)N/N=C/c3ccoc3)nnn2-c2nonc2N)cc1	0	-2	8	10	x
CCCCCC[C@@H](CC)CN(C(=O)Oc1ccccc1)c1ccccc1	x	-1	-2	x	x
O=C(N/N=C/c1ccc([N+](=O)[O-])o1)c1cc(-c2ccncc2)nc2ccccc12	17	-5	-4	-11	x
O=C(/C=C/c1ccco1)NC(=S)Nc1cccc([N+](=O)[O-])c1	39*	1	-2	-6	18
O=C(CSc1ccc(Br)c2cccc(Cl)c12)Nc1ccc(S(=O)(=O)Nc2nccs2)cc1	71*	-2	-3	-26	31*
CCCCCCc1cc2cc(S(=O)(=O)c3ccc(Cl)cc3)c(=O)oc2cc1O	36*	6	0	x	2
SMILES	NadD block	NPR1 activator	GC-B act	Neddyl block	NadD conf
CCOc1ccc2nc(N3C(=O)/C(=C/c4ccc(Cl)cc4)NC3=S)sc2c1	49*	-5	11	-63	12
CCc1c(-c2ccc(Br)cc2)ncn1CCc1ccccc1OC	x	-3	-8	x	x
CCN=C1NN=C(c2cc(C)n(Cc3ccco3)c2C)CS1	37*	0	4	0	7
O=C1NCCc2c1[nH]c1ccccc21	3	-3	3	21	x
COc1ccccc1-n1c(SCc2cc(=O)oc3cc(O)ccc23)nc2ccccc2c1=O	32*	-21	-4	x	58*
CCc1ccc(N(CC(=O)NCc2ccco2)C(=O)CCC(=O)Nc2ccccn2)cc1	24*	0	5	4	4
Oc1ccc2ccccc2c1/C=C/c1ccc2c(Br)cc(Br)c(O)c2n1	58*	-3	-8	19	33
CC(C)C[C@H]1CN([C@@H](Cc2ccccc2)CN2CCC[C@H]2CN2C(=O)C(=O)NC[C@@H]2Cc2ccc(O)cc2)C(=O)C(=O)N1CC1CCCCC1	31*	2	6	3	40
COC(=O)c1cc2c(c3c4cc(C)ccc4n(S(=O)(=O)c4ccc(C)cc4)c13)C(=O)N(Cc1ccc(C(F)(F)F)cc1)C2	x	-1	0	x	x
COc1ccc2c(c1)nc(-c1cccc(Br)c1)c(=O)n2C(c1ccccn1)c1nc2ccccc2[nH]1 (configuration not stated)	46*	-5	-10	27	32
CCOc1cc(/C=N/NC(=O)c2ccc(-c3csc(Nc4ccc(C)cc4)n3)cc2)ccc1OCC(=O)O	53*	-7	10	x	27
O=C(N/N=C/c1c(O)n(-c2ccccc2Cl)c(=O)c2ccccc12)c1cccnc1	6	2	-2	29	x
CCc1nnc(NS(=O)(=O)c2ccc(NC(=O)c3ccccc3)cc2)s1	1	2	1	7	x
CCNC(=O)OC[C@H]1O[C@H](C#Cc2ccc(C(C)(C)C)cc2)C=C[C@H]1OC(C)=O	x	1	17	x	x
CCC[C@H]1[C@@H](OC(=O)NCc2ccc(C(F)(F)F)cc2)CC[C@@]23CCCN2C(=O)CCC[C@@H]13	x	-21	-20	x	x
CCN(C)c1nc(C)nc2c1nnn2Cc1ccccc1	x	5	0	x	x
CCc1ccc2[nH]c(=O)c(C(c3nnnn3CCOC)N3CCN(c4ccc(F)cc4)CC3)cc2c1 (configuration not stated)	9	2	9	3	x
O=C(/C=C/c1ccco1)NC(=S)Nc1cc(-c2nc3ccccc3s2)ccc1Cl	52*	-13	-6	-146	1
Cc1ccccc1N(C(=O)Cc1ccsc1)C(C(=O)NC1CCCCC1)c1ccc(F)cc1 (configuration not stated)	31*	-4	-7	-8	-3
CC(C)(Sc1ccc(CCN(CCCCC2CCCCC2)C(=O)NC2CCCCC2)cc1)C(=O)O	46*	2	3	-9	18
O=C(OC12CCCN(C1)/C(=C/c1cccc(Cl)c1)C2)C1CCCC1 (configuration not stated)	x	1	-14	x	x

Screens from PubChem.
